This is a sample that favours compounds with a hit; in the whole collection about 2.4% have one here.
WRN inhibitor: WRN helicase (human) inhibition | WRN helicase unwinding, fluorescent forked duplex, kinetic | Potency, µM (highest dose often 114 µM), inactives show at the highest dose activity change, negative = inhibition, actives largely listed as inhibitors | 360,000 tested, 0.46% active; also: potency is read from the fitted curve at half-maximal effect; % is scaled to controls: 0 for no effect and ±100 for the full control effect; nearly all actives have a fitted effect of over 55% in size
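Enzyme (20 nM final) and test compound sit together 15 min at room temperature before substrate addition. Substrate is a single-forked duplex oligonucleotide (100 nM) labelled with fluorophore and quencher, with 2 mM ATP; helicase unwinding raises red fluorescence, read kinetically.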
Pol kappa inh-1: inhibitors of human DNA polymerase kappa; Potency, µM (titrated, usually from 107 µM), without a hit: at the highest dose activity, negative = inhibition, hits mostly inhibitors; purified Pol kappa, fluorescent DNA synthesis assay, 10 min; Q9UBT6; 400,000 tested, 0.53% active; also: potency is read from the fitted curve at half-maximal effect; % is scaled to controls: 0 for no effect and ±100 for the full control effect
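Kinetic fluorescence readout at 0 and 10 min followed reaction start with substrate at 50 nM final. Beforehand, enzyme (10 nM Pol kappa) stood 15 min with compound at room temperature; buffer-only wells were negative controls.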
POLB inh: blocks human DNA polymerase beta activity; P06746; Pol beta primer extension/strand displacement, fluorescence kinetic; Potency, µM (series often up to 114 µM), for the others: at the highest dose activity change, negative = inhibition, most hits filed as inhibitors; 340,000 tested, 1.3% active; also: potency is read from the fitted curve at half-maximal effect; % is scaled to controls: 0 for no effect and ±100 for the full control effect
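10 nM enzyme + cpd, 15 min RT; start with substrate 50 nM final; read 0 min and after 10 min RT. Corrected, normalized data; 4-parameter Hill curve fit.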
Pol eta inh-1: DNA polymerase eta (human) inhibition; recombinant Pol eta, fluorescent DNA replication assay; Q9Y253; 390,000 tested, 1.2% active; Potency, µM (series often up to 114 µM), without a hit: top-dose activity change, negative = inhibition, usual class: inhibitors; also: potency is read from the fitted curve at half-maximal effect; % is scaled to controls: 0 for no effect and ±100 for the full control effect
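Fluorescent replication assay: 50 nM final substrate added after a 15 min room-temperature compound preincubation with 10 nM enzyme. Signal taken at 0 min and again at 10 min.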
Pol iota inh: blocks human DNA polymerase iota activity | Q9UNA4 | Pol iota fluorescent replication assay, 10 min | Potency, µM (highest dose often 115 µM), for inactives: at the highest dose activity, negative = inhibition, hits mostly inhibitors | 390,000 tested, 1% active | AID 588590; also: potency is read from the fitted curve at half-maximal effect
Target sequence (Q9UNA4 whole entry, looked up): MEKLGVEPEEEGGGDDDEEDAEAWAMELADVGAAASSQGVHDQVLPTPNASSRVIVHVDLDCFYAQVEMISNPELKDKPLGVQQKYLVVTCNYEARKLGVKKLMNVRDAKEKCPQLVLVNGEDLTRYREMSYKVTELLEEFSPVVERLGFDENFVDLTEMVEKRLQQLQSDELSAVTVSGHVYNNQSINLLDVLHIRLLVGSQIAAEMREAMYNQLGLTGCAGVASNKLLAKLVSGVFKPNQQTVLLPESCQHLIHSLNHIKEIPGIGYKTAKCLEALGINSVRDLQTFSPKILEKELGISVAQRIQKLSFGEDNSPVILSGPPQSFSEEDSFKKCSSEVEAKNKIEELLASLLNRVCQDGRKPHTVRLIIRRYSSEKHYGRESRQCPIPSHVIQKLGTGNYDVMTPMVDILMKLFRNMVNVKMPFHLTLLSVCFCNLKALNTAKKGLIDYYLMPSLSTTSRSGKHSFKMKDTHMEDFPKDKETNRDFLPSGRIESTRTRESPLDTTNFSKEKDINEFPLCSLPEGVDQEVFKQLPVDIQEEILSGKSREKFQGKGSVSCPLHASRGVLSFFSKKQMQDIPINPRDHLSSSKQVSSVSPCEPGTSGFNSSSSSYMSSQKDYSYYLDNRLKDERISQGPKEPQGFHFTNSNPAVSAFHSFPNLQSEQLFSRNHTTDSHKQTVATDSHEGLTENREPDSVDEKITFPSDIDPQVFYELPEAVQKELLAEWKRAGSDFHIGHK
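Fluorescent replication assay read twice, at 0 min and 10 min after adding 50 nM (final) substrate. Enzyme (10 nM) and compounds were first incubated 15 min at room temperature; enzyme-free buffer wells were negative controls.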
FEN1 inhibitor: inhibitors of human flap endonuclease 1; P39748; Recombinant FEN1 flap cleavage, fluorescence, 15 min; Potency, µM (titrated, usually from 114 µM), for inactives: at the top dose activity change, negative = inhibition, actives largely listed as inhibitors; 390,000 tested, 0.35% active; AID 588795; also: potency is read from the fitted curve at half-maximal effect; % is scaled to controls: 0 for no effect and ±100 for the full control effect; nearly all actives have a fitted effect of over 65% in size
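Recombinant FEN1 (10 nM) was preincubated with pin-transferred compounds for 15 min at room temperature, then flap DNA substrate (50 nM final) was added. Plates were read at 0 and 15 min, and normalized concentration–response data were fitted to a four-parameter Hill equation.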
BAZ2B confirm: inhibits human BAZ2B bromodomain, hit validation; shares compounds with Pol kappa inh-1; AlphaScreen BAZ2B / biotin-H3K14Ac peptide displacement; Potency, µM, actives largely listed as inhibitors; 25 tested, 100% active; AID 588809; calls by dose curve
AlphaScreen ctr: interferes with AlphaScreen signal in BAZ2B counterscreen. shares compounds with Pol kappa inh-1. AlphaScreen biotin-His6 peptide bead counterscreen, signal decrease. Potency, µM (highest dose often 57.1 µM), inactives show top-dose activity change, negative = inhibition, usual class: inhibitors. 25 tested, under 10 active;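 active = clear concentration-dependent signal drop in the bead assay lacking the target, so a primary-screen artifact; inconclusive = weak, partial or single-dose response; inactive = no response, so a real primary hit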
PGK validate: blocks T. brucei phosphoglycerate kinase. shares compounds with Pol kappa inh-1. TbPGK coupled GAPDH assay, Kinase-Glo luminescence. Potency, µM (titrated, usually from 57.5 µM), inactives show top-dose activity change, negative = inhibition, most hits filed as inhibitors. 500 tested, 79% active. AID 686980; also: potency is read from the fitted curve at half-maximal effect; % is scaled to controls: 0 for no effect and ±100 for the full control effect; nearly all actives have a fitted effect of over 65% in size
Pol iota confirm: Human Pol iota inhibitor confirmatory assay; shares compounds with Pol kappa inh-1; Pol iota primer extension, TAMRA/BHQ fluorescence; Potency, µM, hits mostly inhibitors; 1,500 tested, 77% active; also: potency is read from the fitted curve at half-maximal effect
GALK inh confirm: confirmation of human galactokinase (GALK) inhibitors. shares compounds with Pol eta inh-1. purified GALK, Kinase-Glo ATP depletion luminescence. Potency, µM (doses to about 115 µM), for inactives: at the top dose activity, negative = inhibition, hits mostly inhibitors. 150 tested, 70% active
Redox cycling: counter-screen for GALK inhibitors: redox cycling H2O2 generation; shares compounds with Pol eta inh-1; Phenol red-HRP H2O2 redox cycling, absorbance 600 nm; Potency, µM (highest dose often 115 µM), without a hit: top-dose activity change, negative = H2O2 signal, hits mostly inhibitors; 150 tested, 40% active; AID 2035
HEK293 viability: HEK-293 cytotoxicity, GALK inhibitor secondary | 170 tested, 10% active | Potency, µM (series often up to 46.1 µM), without a hit: at the highest dose activity change, negative = cytotoxicity, most hits filed as inhibitors | AID 2547 | HEK-293 viability, ATP luminescence (CellTiter-Glo), 24/48 h | shares compounds with Pol eta inh-1; also: potency is read from the fitted curve at half-maximal effect; % is scaled to controls: 0 for no effect and ±100 for the full control effect
Pol kappa inh-2: confirmation of human DNA polymerase kappa inhibitors. shares compounds with Pol eta inh-1. purified Pol-kappa, fluorescent strand-displacement substrate. Potency, µM, usual class: inhibitors. 920 tested, 76% active. AID 720501; also: potency is read from the fitted curve at half-maximal effect
Pol eta inh-2: confirmation of human DNA polymerase eta inhibitors | AID 720502 | Pol eta primer extension, TAMRA/BHQ fluorescence, 10 min | shares compounds with Pol eta inh-1 | 2,600 tested, 64% active | Potency, µM, hits mostly inhibitors; also: potency is read from the fitted curve at half-maximal effect
Numbers without * were called inactive; [ ] = another dose, or the depositor's remark. Unless noted, calls follow the shape of the dose curve; as a rule, active = well fitted curve in the direction sought with a large enough effect; inconclusive = small, poorly fitted or top-dose-only effect, or another doubt; inactive = no such curve, though single readings can be large; an effect the other way counts as inactive or inconclusive.

For CCOc1ccc(NS(=O)(=O)c2ccc(Cl)c(N=Nc3c(O)[nH]c(=S)[nH]c3=O)c2)cc1Br the results were WRN inhibitor inconclusive, Pol eta inh-1 20µM* and PGK validate 15µM*.
Screening Cc1ccc(-c2nc3c(=O)n(C)c(=O)nc-3n(C)n2)cc1 returned Pol kappa inh-1 -22%, Pol iota inh -123%, FEN1 inhibitor -17%, Pol iota confirm 1.7* and Pol eta inh-2 0.85*.
`CCCCCCC(N)CC(=O)O` (centres undefined) gave WRN inhibitor -5%, Pol kappa inh-1 -2%, POLB inh 11%, Pol eta inh-1 -6%, Pol iota inh 7% and FEN1 inhibitor -1%.
For Cc1nc2c(=O)n(C)c(=O)nc-2n(C)n1 the results were WRN inhibitor -13%[11.6 µM], Pol kappa inh-1 -13%, POLB inh inconclusive, Pol eta inh-1 0.79µM*, Pol iota inh -102%, FEN1 inhibitor 15%, PGK validate 1.5µM*, Pol iota confirm 1.5*, GALK inh confirm 1.9µM*, Redox cycling 0.94µM*, HEK293 viability 10µM* and Pol eta inh-2 4.3*.
CN1[C@@H]2CC[C@H]1CC(O[C@@H](c1ccccc1)c1ccc(Cl)cc1)C2 (some centres undefined) was read as Pol kappa inh-1 -13%[19.4 µM].
For CCc1ccccc1N1C(=O)/C(=C/c2ccc(N3CCN(C)CC3)o2)C(=O)NC1=S the results were WRN inhibitor 50µM*, Pol kappa inh-1 25µM*, POLB inh 10%, Pol eta inh-1 8.9µM*, Pol iota inh 11µM*, FEN1 inhibitor inconclusive, Pol iota confirm 60* and Pol eta inh-2 9.5*.
`C[C@H](CCC(=O)O)[C@H]1CC[C@@H]2[C@H]3CC[C@H]4C[C@@H](O)CC[C@@]4(C)[C@H]3CC[C@]21C` gave Pol kappa inh-1 -5%[12 µM].
Screening Cc1ccccc1N1C(=O)NC(=O)/C(=C/c2ccc(N3CCOCC3)o2)C1=O returned WRN inhibitor -8%, Pol kappa inh-1 -4%, POLB inh inconclusive, Pol eta inh-1 -8%, Pol iota inh -19% and FEN1 inhibitor 3%.
For COc1cc2c(cc1OC)[C@@H]1C(=O)c3ccc(OC)c(CC=C(C)C)c3OC1CO2 (some centres undefined) the results were Pol kappa inh-1 -17%[60.1 µM].
CCOC(=O)CCCc1sc(N)nc1-c1[nH]c(=O)[nH]c1C was read as WRN inhibitor inconclusive, Pol kappa inh-1 inconclusive, POLB inh 1%, Pol eta inh-1 inconclusive, Pol iota inh inconclusive, FEN1 inhibitor -9%, BAZ2B confirm 10* and AlphaScreen ctr inconclusive.
For Cn1ncnc2c(=O)n(C)c(=O)nc1-2 the results were WRN inhibitor -4%[11.6 µM], Pol kappa inh-1 5%, POLB inh inconclusive, Pol eta inh-1 0.71µM*, Pol iota inh -72%, FEN1 inhibitor 13%, PGK validate 1.5µM*, Pol iota confirm 5.3*, GALK inh confirm 1.1µM*, Redox cycling 0.6µM*, HEK293 viability 3.1µM* and Pol eta inh-2 5.4*.
`O=C1NC(=O)C(=Cc2ccco2)C(=O)N1` gave WRN inhibitor inconclusive, Pol kappa inh-1 40µM*, Pol eta inh-1 8.9µM*, Pol iota inh inconclusive, FEN1 inhibitor inconclusive, PGK validate 3.7µM*, Pol iota confirm 67*, Pol kappa inh-2 21* and Pol eta inh-2 30*.
For CCOc1ccc(N2C(=O)NC(=O)/C(=C\c3ccc(N4CCCCC4)o3)C2=O)cc1 the results were WRN inhibitor 3%, Pol kappa inh-1 -5%, POLB inh 4%[57.1 µM], Pol eta inh-1 -21%, Pol iota inh 31% and FEN1 inhibitor 2%.
`Cc1cc(C)cc(Oc2nc3ccccn3c(=O)c2/C=C(\C#N)c2nc3ccccc3s2)c1` gave Pol kappa inh-1 -4%, POLB inh inconclusive, Pol eta inh-1 inconclusive, Pol iota inh 24% and FEN1 inhibitor -15%.
Cc1cc(/C=C2/C(=O)NC(=O)N(C)C2=O)c(C)n1-c1ccccc1 was read as WRN inhibitor 1%[57.1 µM], Pol kappa inh-1 10%, POLB inh -2%, Pol eta inh-1 -9%, Pol iota inh -20% and FEN1 inhibitor -3%.
COc1ccc(-n2c(O)c(/C=C3\C=Nc4ccccc43)c(=O)[nH]c2=O)cc1 was read as WRN inhibitor 0%, Pol kappa inh-1 -5%, POLB inh -21%, Pol eta inh-1 inconclusive, Pol iota inh inconclusive and FEN1 inhibitor -17%.
